USP8 block = blocks human USP8 ubiquitin-rhodamine cleavage; inhibition, % at 20 µM; 4.2% of 47,000 active; purified USP8, Ub-rhodamine cleavage fluorescence, 30 min; P40818
USP17 block = inhibitors of human USP17 deubiquitinase. 6.5% of 47,000 active. inhibition, % at 50 µM. purified USP17, Ub-rhodamine cleavage fluorescence, 3 h
USP30 block = human USP30 deubiquitinase inhibition. purified USP30, Ub-rhodamine cleavage fluorescence. inhibition, % at 25 µM. Q70CQ3. AID 1645860. 5.3% of 47,000 active
USP10 inh = human USP10 deubiquitinase inhibition. inhibition, % at 20 µM. purified USP10, Ub-rhodamine fluorescence, 60 min. 1.1% of 47,000 active. AID 1645856
USP28 block = blocks human USP28 ubiquitin-rhodamine cleavage. inhibition, % at 25 µM. 3% of 47,000 active. purified USP28, Ub-rhodamine cleavage fluorescence, 30 min
Active calls of the source: *; i = inactive; x = not tested or not shown. Compounds with a hit are over-represented: about 13% of the library has one in this group of screens. No stated cut-off is given here; in the data, active means inhibition above about 30%; inactive means the rest.

SMILES | USP8 block | USP17 block | USP30 block | USP10 inh | USP28 block
O=C(COC(=O)c1ccc2[nH]c3c(c2c1)CCCC3)Nc1ccccc1-c1ccccc1 | 7 | x | -53 | 0 | -3
CCS(=O)(=O)N1CCC(c2nc(C)c3c(n2)N(Cc2ccc(F)cc2)C(=O)CC3)C1 (stereo unspecified) | -27 | -12 | -19 | -3 | -8
CC(=O)Nc1ccc(CN2CC[C@H](c3nnc(-c4cccnc4)o3)C2)cc1 | -1 | -8 | -3 | 0 | -1
Cc1c(C)c2sc(=O)[nH]c2[nH]c1=O | -8 | 24 | 1 | 0 | 9
CCCCNC(=O)C1CCN(c2ccc(N3CCCCC3)nn2)CC1 | -3 | 8 | 28 | -3 | 15
COc1ccc(N2CCn3c(SCC(=O)Nc4cccc(C(F)(F)F)c4)nnc32)cc1 | -15 | -7 | 6 | 14 | -7
O=C(CCCC(=O)c1ccccc1)Nc1ccc2c(c1)CCC2 | -43 | 17 | 4 | 4 | 8
COc1cc(/C=C/C(=O)OCC(=O)Nc2ccc([N+](=O)[O-])cc2OC)ccc1O | 55* | x | 66* | 51* | 84*
COc1ccc(CCNC(=O)c2cn(-c3ccc(F)cc3)nn2)cc1OC | 3 | 34* | 62* | 1 | 9
CCN1CCC2(CC1)N=C(c1ccc3c(c1)OCO3)CC(c1ccccc1O)N2 (stereo unspecified) | 34* | -7 | -24 | 0 | -11
O=C(NCc1cccc(Cl)c1)c1ccc2c(c1)SC1=NS(=O)(=O)CCN12 | -9 | 4 | -8 | -4 | 5
CCc1cccc(CC)c1NC(=O)COC(=O)c1cc2cccc(OC)c2oc1=O | 62* | 90* | 39* | 33* | 4
COc1ncccc1C(=O)N1CCC[C@]2(C)NC(=O)CCC[C@H]12 | -2 | -1 | 0 | 0 | -9
O=C(NCc1cccc(Br)c1)c1cc2ccccn2n1 | 6 | 15 | 25 | 0 | 30*
O=C(NCc1ccncc1)c1nn(-c2ccc(F)cc2)c2c1CCCC2 | 9 | 11 | 22 | 0 | 8
CCc1ccc(NC(=O)Cn2c(=O)n(Cc3ccccc3)c(=O)c3nn(CC)cc32)cc1 | 98* | 73* | 78* | 56* | 28
Cc1cccc(NC(=O)CSc2ncnc3c2sc2nc(CC(C)C)c4c(c23)CCC4)c1 | 6 | 74* | 34* | 4 | 9
Cc1ccc(C(=O)N2CC(C(=O)NC3CCCC3)C3(CCOCC3)C2)cc1C (stereo unspecified) | 10 | 2 | -5 | 1 | 3
COCCOc1cccc(CN2CCCC(c3nnc4n3CCNCC4)C2)c1 (stereo unspecified) | -7 | 6 | 2 | 2 | -2
Cc1sc(NC(=O)Cn2nnc3ccccc32)nc1-c1ccc2c(c1)CCN2C(=O)c1ccccc1F | 50* | 14 | 3 | 56* | -4
Cn1c(=O)cc(SCC(=O)NC2CCN(Cc3ccccc3)CC2)c2ccc(Cl)cc21 | -3 | 34* | 50* | -1 | 18
Cc1cc(O)c2c3c(c(O)cc2c1)C(=O)c1c(O)cccc1C3=O | -14 | 63* | -17 | 7 | 73*
CC1=C(c2ccc(C)c(C)c2)S(=O)(=O)NC1=NCC(=O)NCCCc1ccccc1 | -200 | 51* | 30 | 7 | 4
CN(C)C(=O)N1Cc2ccccc2C2(CCNCC2)C1 | -29 | 22 | 31* | 3 | 16
COc1cccc(CC(=O)N[C@@H](C)c2nc3cc(-c4ccccc4F)ncn3n2)c1 | 10 | 24 | 26 | 0 | 9
SMILES | USP8 block | USP17 block | USP30 block | USP10 inh | USP28 block
COc1ccccc1N1CCN(C(=O)CCCn2c(=O)[nH]c3ccc(Br)cc3c2=O)CC1 | -21 | -22 | -15 | -1 | -13
Cc1cc(C)cc(N=c2oc3cc(O)ccc3cc2C(=O)NCC2CCCO2)c1 (stereo unspecified) | -2 | -9 | -40 | -8 | -7
Fc1ccc(Cl)cc1-c1nnc(-c2ccc(-n3ccnc3)nc2)o1 | 23 | 48* | 46* | 1 | 16
COc1cc(OC)c(NC(=O)c2nc3ccccc3nc2N2CCCC2)cc1Cl | -250 | -141 | i | -6 | -238
c1nc2onc(C3CCCC3)c2cc1-c1nnc(C2CC2)o1 | 4 | 3 | 5 | -1 | -1
COc1ccccc1N(C)S(=O)(=O)c1ccc(C(=O)Nc2cccc(-n3cnnn3)c2C)cc1 | 15 | 35* | 28 | 0 | 23
CC1CC(=O)c2c(cc3c(-c4c(O)cc(O)c5c(O)c6c(cc45)OC(C)CC6=O)c(O)cc(O)c3c2O)O1 (stereo unspecified) | 78* | 88* | 9 | 83* | 85*
COc1ccc(NC(=O)c2nnn(-c3ccccc3)c2C)cc1Cl | 0 | 10 | -4 | 4 | 7
N#Cc1nc(-c2ccc(Cl)cc2)oc1NCc1ccccc1 | 3 | -6 | 16 | 2 | 4
COc1ccc(C(=O)Nc2ccc(C(=O)OCc3cc(=O)n4ccsc4n3)cc2)cc1 | 8 | 38* | x | 2 | x
COc1ccccc1OCC(=O)NCc1cc(-c2ccc(F)cc2)on1 | -1 | -6 | -22 | 4 | 0
Cc1c(CC(=O)NCC(C)C)c(=O)oc2cc3c(cc12)CCC1(CCCCC1)O3 | -18 | 36* | -105 | 3 | 7
Cn1c(=O)n(Cc2cccnc2)c(=O)c2cnc(-c3ccncc3)nc21 | -24 | -12 | -11 | 0 | -5
Cc1cc(NC(=O)Cn2c(=O)n(Cc3ccco3)c(=O)c3ccc(C(=O)NCCc4ccccc4)cc32)n[nH]1 | 87* | 82* | 74* | 66* | 84*
O=C(CSc1n[nH]c(-c2cc(Br)ccc2O)n1)NCCc1ccccc1 | 81* | 38* | 11 | 17 | 25
COc1ccc(-c2nc3c(c(=O)c4ccccc4n3C)c(=O)n2CC(C)C)cc1 | 12 | 34* | 28 | 9 | 12
Nc1ccc2oc(-c3cccc(-c4nc5cc(N)ccc5o4)n3)nc2c1 | 73* | 53* | 68* | 37* | 48*
COC(=O)c1ccc(NC(=O)CSc2nnc(-c3ccc(O)cc3)n2Cc2ccco2)cc1 | -4 | 21 | 84* | -1 | 22
COc1ccc(Nc2nc(C(=O)NCc3ccc4c(c3)OCO4)cc3occc23)cc1 | 67* | 63* | -37 | 33* | 25
Cc1noc(/C=C/Nc2cc(Cl)cc(Cl)c2)c1[N+](=O)[O-] | -11 | 6 | 0 | 19 | -3
Cc1cc(N2CC(C)OC2=O)nc(C2CCN(C(=O)OC(C)(C)C)CC2)n1 (stereo unspecified) | 9 | 12 | 35* | 2 | 14
Cc1cccc(N2CCN(C(=O)CCc3nnc(C(=O)Nc4ccccc4)s3)CC2C)c1 (stereo unspecified) | 3 | 0 | 15 | 2 | 2
Cc1ccc(NC(=O)CC2=NS(=O)(=O)c3ccccc3N2)c(C)c1 | -3 | 1 | -43 | 0 | -2
Cc1ccc(-c2c3c(=O)n(C)c(=O)n(C)c3cn2CCCN2CCOCC2)cc1 | -2 | 5 | 14 | 1 | 8
CCN1CCN(c2ncc(C(=O)N3CCN(c4ccccc4F)CC3)c3ccccc23)CC1 | 6 | 4 | 30 | 0 | 15
CCCn1cc(CN2CCC(C(=O)Nc3ccc(-c4cccc(C)c4)cc3)CC2)c(C)n1 | 6 | -7 | 19 | -5 | 17
COc1ccc(S(=O)(=O)NCCSc2ccccc2)cc1Br | 8 | 28 | 37* | 17 | 14

High-throughput results deposited in PubChem by Buhrlage Lab, Dana-Farber Cancer Institute and Novartis Institutes for BioMedical Research (Cambridge, Mass).
